SF1 inhibitor: blocks the human nuclear receptor SF-1. CHO-K1 Gal4-SF-1 LBD luciferase reporter. inhibition, % at 10 µM. 65,000 tested, 0.55% active. AID 525;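 active = inhibition above the mean inhibition of all tested compounds plus 3 SD, cut at about 48% in these data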
Target sequence (Q13285 whole entry, looked up, the tested form may be a part): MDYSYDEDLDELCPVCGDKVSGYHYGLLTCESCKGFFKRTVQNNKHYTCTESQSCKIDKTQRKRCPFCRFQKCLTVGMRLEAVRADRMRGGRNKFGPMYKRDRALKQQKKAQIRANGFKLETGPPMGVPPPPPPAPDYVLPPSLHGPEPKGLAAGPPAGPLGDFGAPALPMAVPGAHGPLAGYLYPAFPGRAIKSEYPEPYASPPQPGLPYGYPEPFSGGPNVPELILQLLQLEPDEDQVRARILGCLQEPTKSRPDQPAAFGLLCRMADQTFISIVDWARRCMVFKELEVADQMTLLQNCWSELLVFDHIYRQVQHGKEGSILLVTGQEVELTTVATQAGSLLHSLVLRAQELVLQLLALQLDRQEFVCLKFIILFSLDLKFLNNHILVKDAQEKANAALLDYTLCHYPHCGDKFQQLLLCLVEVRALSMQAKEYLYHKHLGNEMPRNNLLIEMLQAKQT
Of the large screens only hits and unclear results are named; the others gave an inactive call. The sample as a whole holds a higher share of hits than the screen did.

Cc1cccc(-n2ncc3c(N4CCC(C)CC4)ncnc32)c1	none
O=C(CCS(=O)(=O)c1ccc(Br)cc1)N1CCN(c2ccccc2F)CC1	none
COc1cccc(NC(=O)c2nc3ncccn3n2)c1	none
CCOC(=O)c1cnc(-n2nc(C)cc2C)nc1NC(C)c1ccccc1 (stereo not drawn)	SF1 inhibitor 49
CCOC(=O)c1ccc(N2Cc3cc(C)c(C)cc3C2)cc1O	none
CC(C)n1nc(C(=O)NCCc2ccc(S(N)(=O)=O)cc2)c2ccccc2c1=O	none
COc1cc(C2C(C#N)=C(N)Oc3cc(N(C)C)ccc32)cc2c1OCO2 (stereo not drawn)	SF1 inhibitor 59.0
CCN1C(=O)N(CN2CCOCC2)C2C1N(CN1CCOCC1)C(=O)N2CC (stereo not drawn)	none
OC(COCC1COc2ccccc2O1)CN1CCN(c2ccccn2)CC1 (stereo not drawn)	none
O=C(NCCSc1ccccc1)c1cccnc1	none
CCOC(=O)c1sc(Nc2nc3c(OC)cccc3s2)nc1C	none
COc1ccc(N2CCN(C(=O)CN3C(=O)C4CC=CCC4C3=O)CC2)cc1 (stereo not drawn)	none
CCN(C1CCCCC1)S(=O)(=O)c1ccc(S(=O)(=O)NCc2ccncc2)cc1	SF1 inhibitor 52
Cc1ccc(-c2cc(C(=O)N3CCCC3)no2)cc1	SF1 inhibitor 51
CCN1C(=O)/C(=C2/Sc3ccc(OC)cc3N2C)SC1=Nc1cccc(O)c1	SF1 inhibitor 51.2
CN1CCN(C(=O)c2cccc(COc3cc(Cl)ccc3Cl)c2)CC1	none
O=C(CSc1nc2cc(Cl)ccc2o1)c1cccs1	none
c1ccc(-n2ncc3c(N4CCCCC4)ncnc32)cc1	SF1 inhibitor 68.7
CCOC(=O)C(NC(=O)c1ccccc1)(N1CCCC1=O)C(F)(F)F (stereo not drawn)	none
COc1ccc(C2=CSC3=NCCN23)cc1F	none
CC(=O)N=C(N)Sc1nc2ccccc2[nH]1	none
CCOC(=O)c1cc(-c2ccco2)nc2c1c(C)nn2-c1ccccc1	none
Cc1onc(-c2c(F)cccc2Cl)c1C(=O)NCc1ccccn1	none
Cn1nc(CC(=O)Nc2ccc(N3CCN(C(=O)OC(C)(C)C)CC3)cc2)c2ccccc2c1=O	SF1 inhibitor 63
CCCNC(=O)c1cc(-c2ccc(Br)cc2)on1	none
NS(=O)(=O)c1ccc(CCNC2CC(=O)N(Cc3ccccc3)C2=O)cc1 (stereo not drawn)	none
CCOC(=O)c1c(N)sn(-c2ccccc2C)c1=S	none
CC(C)CN(C(=O)c1ccc(=O)n(C)n1)c1nc2ccccc2s1	none
COc1ccc(-c2cc(C(F)(F)F)nc(N3CCN(c4ccccc4)CC3)n2)cc1OC	none
CCOC(=O)N1CCN(S(=O)(=O)c2c(C)[nH]c(=O)[nH]c2=O)CC1	none
Cn1c(N2CCN(C(=O)NCc3ccccc3)CC2)nc2ccccc21	none
COc1ccc(CCNC(=O)CN2CCCc3ccccc32)cc1OC	none
Cc1ccc(C)c(S(=O)(=O)Nc2ccc(S(=O)(=O)Nc3onc(C)c3C)cc2)c1	none
Cc1ccc(OCC(=O)Nc2ccc(N3CCOCC3)cc2)cc1	none
CCc1ccccc1NC(=O)c1nnn(CC(=O)Nc2ccccc2C)c1N	none
CCSCCOC(=O)C1=C(C)NC(=O)NC1c1cc(OC)ccc1OC (stereo not drawn)	none
Cc1ccc(S(=O)(=O)N2CCN(C(=O)N3CCOCC3)C2C)cc1 (stereo not drawn)	none
CCOc1cccc(-c2nnc(SCC(=O)Nc3ccc(OC)c(OC)c3)n2N)c1	none
COc1ccc(N2C(=O)CC(c3ccc(OC(C)C)cc3)C2=O)cc1 (stereo not drawn)	none
Cc1sc2nc3n(c(=O)c2c1C)Cc1ccccc1-3	none
CC1=C(C)CC(C(=O)c2ccccc2)C(C(=O)O)C1 (stereo not drawn)	none
COc1ccc(C)cc1-n1nnnc1SCc1nc2ccccc2s1	none
COc1ccc(NC(=O)c2cc3ccccc3o2)cc1	none
Cc1nn(Cc2c(Cl)cccc2Cl)c(C)c1NC(=O)c1cc(C(C)C)on1	none
Cc1ccc(-n2ncc3c(N4CCCC4)ncnc32)c(C)c1	none
CN(C)CC(C(=O)c1ccccc1)c1ccccc1 (stereo not drawn)	SF1 inhibitor 68
Cc1ccc(CNc2nc3ccccc3s2)s1	SF1 inhibitor 61.4
CN(C(=O)C12CC3CC(CC(C3)C1)C2)C1CCS(=O)(=O)C1 (stereo not drawn)	none
Cc1ccc2c(c1)nnn2C1CCN(S(=O)(=O)c2ccc(C(=O)N3CC(C)CC(C)C3)cc2)CC1 (stereo not drawn)	none
O=C(CCC1CCCC1)N1CCN(C(=O)COc2ccccc2)CC1	none
Cc1oc2cc3c(C(=O)OCCN(C)C)c(C)oc3cc2c1C(=O)OCCN(C)C	SF1 inhibitor 79
Cc1occc1C(=O)Nc1ccc2c(c1)OCO2	none
CCC(NC(=O)Nc1ncccc1C)(C(F)(F)F)C(F)(F)F	none
O=C(CN(Cc1ccco1)C(=O)CNS(=O)(=O)c1ccc(F)cc1)NCCc1ccccc1	none
COCCOC(=O)C1=C(C)N=C2SCCC(=O)N2C1c1ccc(C(=O)OC)cc1 (stereo not drawn)	none
COc1cccc2c(=O)n(CC(=O)N3CCCc4ccccc43)ccc12	none
Cn1c(SC2=CS(=O)(=O)c3ccccc32)nc2ccccc21	SF1 inhibitor 68
c1ccc(-n2ncc3c(NC4CCCCCC4)ncnc32)cc1	none
CCN(CC)S(=O)(=O)c1ccc(NC(=O)c2ccccn2)cc1	none
CCN(CC)CCNC(=O)C1c2cc(OC)c(OC)cc2C(=O)N2CCc3ccccc3C12 (stereo not drawn)	none
O=C1c2ccccc2C(=O)N1CCCn1nnc(-c2ccc(N3CCOCC3)cc2)n1	none
Cc1ccc(-c2cc3c(nn2)-c2ccccc2C3=O)cc1	SF1 inhibitor 88
Cc1cc(C(=O)Nc2sc3c(c2C#N)CCC3)no1	none
COc1ccc2[nH]c(=O)c(CN(C(=O)c3ccco3)C3CCCCC3)cc2c1	none
O=C(O)c1ccc(COc2c(F)c(F)cc(F)c2F)cc1	none
O=c1cc(N2CCC(Cc3ccccc3)CC2)[nH]c(=O)n1C1CCCCC1	none
CCOC(=O)N1CCc2c(sc3c2C(=O)NC(c2ccc(-c4ccc(Cl)cc4)o2)N3)C1 (stereo not drawn)	none
Cc1ccc(-n2ncc3c(N4CCCC(C)C4)ncnc32)c(C)c1 (stereo not drawn)	none
COc1ccc(CCNS(=O)(=O)c2ccccc2)cc1OC	none
COc1ccc(C(=O)Nc2cccc(OC)c2)cc1	none
Cc1ccc(Nc2nc(CSc3nnnn3-c3ccccc3)cs2)cc1	none
CC1CC(C)CN(c2ncnc3c2cnn3-c2ccc(Cl)cc2)C1 (stereo not drawn)	none
CCOC(=O)c1sc(NC(=O)c2cc3c(C)nn(-c4ccccc4)c3s2)nc1C	none
Cc1cccc(-n2ncc3c(N(C)Cc4ccccc4)ncnc32)c1	none
CCOC(=O)c1cc2cc(OC)ccc2[nH]1	none
Cc1occc1C(=O)n1nnc2ccccc21	none
COc1ccc2c(c1)sc1nc(-c3ccccc3)cn12	SF1 inhibitor 89
CC(C)CCNC(=O)NC(=O)COc1ccccc1C#N	none
Cn1nc(C(C)(C)C)cc1C(=O)NCc1ccc(N2CCCC2=O)cc1	SF1 inhibitor 69.4
CCn1c(SCc2cccnc2)nnc1-c1c[nH]c2ccccc12	none
N#C/C(=C\c1ccc(O)c(O)c1)C(=O)NCCCc1ccccc1	SF1 inhibitor 69
Cc1cc(C(=O)Nc2sc3c(c2C#N)CCCC3)no1	none
Cc1ccc(C2=Nc3ccccc3NC(C)(c3ccc(C)o3)C2)o1 (stereo not drawn)	none
Cc1cc(NC(=O)c2ccc3c(c2)OCO3)no1	none
c1ccc2c(c1)CCN(CCCNc1nc3ccccc3n3cnnc13)C2	none
CCc1c(C)nc2ncnn2c1NCCc1ccc(OC)cc1	SF1 inhibitor 85
Cn1c(COc2ccc3ccccc3c2)nnc1SCC(=O)O	none
CCN(CC)c1ccc(-c2nn3c(-c4cccnc4)nnc3s2)cc1	none
O=C(Cn1ccsc1=NC(=O)c1ccco1)c1ccccc1	none
CCOC(=O)CSc1nc2cc(C(=O)NCc3ccco3)ccc2c(=O)n1-c1ccc(F)cc1	SF1 inhibitor 51

Screening data as filed in PubChem.
